Assay [1] concerns the target Serine/threonine-protein kinase PAK 4 (Homo sapiens) (UniProt O96013). The following applies: at 1 µM.
The target is the same in assay [2]. The note with it: at 10 µM.
Assay [3] has as its target Serine/threonine-protein kinase PAK 5 (Homo sapiens) (UniProt Q9P286). The note with it: at 1 µM.
Assay [4] shares this target. The following applies: at 10 µM.
Assay [5] concerns the target Serine/threonine-protein kinase PAK 6 (Homo sapiens) (UniProt Q9NQU5). The following applies: at 1 µM.
The target is the same in assay [6]. The note with it: at 10 µM.
For assay [7], the target named is PAS domain-containing serine/threonine-protein kinase (Homo sapiens) (UniProt Q96RG2). The note with it: at 10 µM.
Assay [8] deals with Activated CDC42 kinase 1 (Homo sapiens) (UniProt Q07912). The following applies: at 1 µM.
The target is the same in assay [9]. The note with it: at 10 µM.
The target of assay [10] is ALK tyrosine kinase receptor (Homo sapiens) (UniProt Q9UM73). The following applies: at 1 µM.
The target is the same in assay [11]. The following applies: at 10 µM.
Assay [12] concerns the target T1, Activin receptor type-1B (Homo sapiens) (UniProt P36896).
T1 sequence (whole entry): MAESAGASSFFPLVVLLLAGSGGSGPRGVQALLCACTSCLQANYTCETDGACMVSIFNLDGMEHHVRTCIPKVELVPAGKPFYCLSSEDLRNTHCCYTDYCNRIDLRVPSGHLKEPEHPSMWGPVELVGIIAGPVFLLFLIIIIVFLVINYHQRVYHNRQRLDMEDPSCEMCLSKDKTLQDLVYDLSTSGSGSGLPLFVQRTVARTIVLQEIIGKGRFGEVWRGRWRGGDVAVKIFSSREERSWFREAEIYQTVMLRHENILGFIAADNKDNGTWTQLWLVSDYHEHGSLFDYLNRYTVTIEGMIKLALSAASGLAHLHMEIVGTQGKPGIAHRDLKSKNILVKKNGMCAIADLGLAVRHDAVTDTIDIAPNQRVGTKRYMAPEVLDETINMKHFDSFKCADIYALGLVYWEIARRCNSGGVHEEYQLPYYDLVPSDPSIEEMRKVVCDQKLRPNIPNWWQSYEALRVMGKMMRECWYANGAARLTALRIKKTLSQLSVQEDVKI
The following applies: at 1 µM.

Assay [13] has as its target T1, Activin receptor type-1B (Homo sapiens). The following applies: at 10 µM.
The target in assay [14] is T2, AMP-activated protein kinase (AMPK) alpha-1/beta-1/gamma-1 (Homo sapiens) (UniProt P54619+Q9Y478+Q13131). The note with it: at 1 µM.
Assay [15] has as its target T2, AMP-activated protein kinase (AMPK) alpha-1/beta-1/gamma-1 (Homo sapiens). The following applies: at 10 µM.
For assay [16], the target named is T3, AMP-activated protein kinase, AMPK (Homo sapiens) (UniProt P54646+O43741+P54619+Q9UGJ0+Q9Y478+Q13131+Q9UGI9). The note with it: at 1 µM.
The target in assay [17] is T3, AMP-activated protein kinase, AMPK (Homo sapiens). The following applies: at 10 µM.
The target in assay [18] is T4, NUAK family SNF1-like kinase 1 (Homo sapiens) (UniProt O60285).
T4 sequence (whole entry): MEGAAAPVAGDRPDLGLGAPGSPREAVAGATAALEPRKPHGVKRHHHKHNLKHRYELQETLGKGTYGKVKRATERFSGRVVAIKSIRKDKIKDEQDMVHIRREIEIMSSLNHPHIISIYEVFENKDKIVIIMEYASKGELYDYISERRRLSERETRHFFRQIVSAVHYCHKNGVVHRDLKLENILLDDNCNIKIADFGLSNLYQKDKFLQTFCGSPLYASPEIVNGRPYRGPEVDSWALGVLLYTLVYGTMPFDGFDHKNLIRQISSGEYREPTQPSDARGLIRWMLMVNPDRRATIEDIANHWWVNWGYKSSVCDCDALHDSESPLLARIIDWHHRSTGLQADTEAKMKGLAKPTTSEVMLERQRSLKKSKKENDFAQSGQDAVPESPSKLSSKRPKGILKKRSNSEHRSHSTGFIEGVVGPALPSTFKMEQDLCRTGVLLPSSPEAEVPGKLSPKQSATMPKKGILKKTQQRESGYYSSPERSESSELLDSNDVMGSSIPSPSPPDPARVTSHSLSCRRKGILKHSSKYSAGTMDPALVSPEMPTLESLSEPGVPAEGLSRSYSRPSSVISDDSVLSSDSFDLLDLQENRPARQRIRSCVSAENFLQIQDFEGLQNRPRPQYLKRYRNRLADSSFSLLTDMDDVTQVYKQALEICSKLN
The note with it: at 1 µM.

The target in assay [19] is T4, NUAK family SNF1-like kinase 1 (Homo sapiens). The following applies: at 10 µM.
Assay [20] addresses T5, Mitogen-activated protein kinase kinase kinase 5 (Homo sapiens) (UniProt Q99683).
T5 sequence (whole entry): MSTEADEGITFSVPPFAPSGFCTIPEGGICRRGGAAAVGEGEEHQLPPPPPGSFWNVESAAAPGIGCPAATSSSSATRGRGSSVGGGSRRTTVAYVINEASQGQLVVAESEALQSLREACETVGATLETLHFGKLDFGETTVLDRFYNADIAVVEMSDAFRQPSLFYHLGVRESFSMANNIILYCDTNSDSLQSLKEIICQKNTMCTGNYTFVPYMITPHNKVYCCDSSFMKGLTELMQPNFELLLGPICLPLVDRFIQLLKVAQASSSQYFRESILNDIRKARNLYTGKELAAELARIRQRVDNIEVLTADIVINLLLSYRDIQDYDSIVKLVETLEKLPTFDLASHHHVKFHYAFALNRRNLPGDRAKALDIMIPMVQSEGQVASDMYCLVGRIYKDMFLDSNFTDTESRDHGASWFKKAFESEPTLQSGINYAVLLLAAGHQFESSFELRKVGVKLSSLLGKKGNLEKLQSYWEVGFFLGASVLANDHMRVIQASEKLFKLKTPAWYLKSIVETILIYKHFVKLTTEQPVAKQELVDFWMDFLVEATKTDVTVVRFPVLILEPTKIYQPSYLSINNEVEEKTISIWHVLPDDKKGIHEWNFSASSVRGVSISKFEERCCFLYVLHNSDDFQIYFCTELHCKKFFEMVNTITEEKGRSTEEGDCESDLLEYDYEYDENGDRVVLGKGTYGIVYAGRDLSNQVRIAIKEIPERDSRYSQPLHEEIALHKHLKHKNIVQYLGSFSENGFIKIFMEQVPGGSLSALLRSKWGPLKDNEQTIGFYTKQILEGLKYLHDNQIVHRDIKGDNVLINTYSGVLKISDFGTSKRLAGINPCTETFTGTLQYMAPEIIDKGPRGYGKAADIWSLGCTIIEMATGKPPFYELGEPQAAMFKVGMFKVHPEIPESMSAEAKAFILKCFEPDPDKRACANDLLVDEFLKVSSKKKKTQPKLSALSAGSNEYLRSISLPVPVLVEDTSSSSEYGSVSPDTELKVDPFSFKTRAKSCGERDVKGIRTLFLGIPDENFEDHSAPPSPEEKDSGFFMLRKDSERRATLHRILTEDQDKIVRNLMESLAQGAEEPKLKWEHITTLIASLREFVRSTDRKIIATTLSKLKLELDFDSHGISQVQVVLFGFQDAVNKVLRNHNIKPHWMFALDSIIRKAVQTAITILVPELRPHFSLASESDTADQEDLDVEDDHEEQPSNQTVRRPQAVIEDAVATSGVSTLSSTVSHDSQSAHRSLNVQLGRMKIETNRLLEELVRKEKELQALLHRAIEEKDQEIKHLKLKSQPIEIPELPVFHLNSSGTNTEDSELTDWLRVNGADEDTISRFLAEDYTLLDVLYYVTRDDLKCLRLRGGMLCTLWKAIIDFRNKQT
The note with it: at 1 µM.

SMILES strings stand for the structures.

T2 sequence (P54619 whole entry): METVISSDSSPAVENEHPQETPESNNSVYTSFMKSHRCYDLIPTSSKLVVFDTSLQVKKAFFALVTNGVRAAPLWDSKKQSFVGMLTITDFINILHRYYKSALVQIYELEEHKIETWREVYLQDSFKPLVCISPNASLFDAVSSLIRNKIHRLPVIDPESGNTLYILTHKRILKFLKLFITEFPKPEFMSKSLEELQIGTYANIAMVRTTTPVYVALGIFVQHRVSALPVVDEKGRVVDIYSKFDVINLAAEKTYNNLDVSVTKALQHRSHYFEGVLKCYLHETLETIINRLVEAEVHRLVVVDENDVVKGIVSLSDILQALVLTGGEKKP
T2 sequence (Q13131 whole entry partner): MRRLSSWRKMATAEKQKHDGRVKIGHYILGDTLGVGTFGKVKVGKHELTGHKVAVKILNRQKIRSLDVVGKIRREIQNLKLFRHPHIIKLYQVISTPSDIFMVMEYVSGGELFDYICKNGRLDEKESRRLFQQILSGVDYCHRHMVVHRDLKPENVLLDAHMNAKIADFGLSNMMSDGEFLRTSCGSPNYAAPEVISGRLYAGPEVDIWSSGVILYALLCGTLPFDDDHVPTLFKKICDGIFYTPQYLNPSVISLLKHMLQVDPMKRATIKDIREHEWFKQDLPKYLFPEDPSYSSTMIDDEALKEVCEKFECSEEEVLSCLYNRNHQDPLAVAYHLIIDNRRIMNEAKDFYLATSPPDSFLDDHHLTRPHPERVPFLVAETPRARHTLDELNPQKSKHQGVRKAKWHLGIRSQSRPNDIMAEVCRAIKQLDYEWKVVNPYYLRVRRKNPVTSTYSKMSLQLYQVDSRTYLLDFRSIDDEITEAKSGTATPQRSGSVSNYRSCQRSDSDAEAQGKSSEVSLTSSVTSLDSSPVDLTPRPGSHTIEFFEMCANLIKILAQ
T2 sequence (Q9Y478 2-270 partner limits assumed): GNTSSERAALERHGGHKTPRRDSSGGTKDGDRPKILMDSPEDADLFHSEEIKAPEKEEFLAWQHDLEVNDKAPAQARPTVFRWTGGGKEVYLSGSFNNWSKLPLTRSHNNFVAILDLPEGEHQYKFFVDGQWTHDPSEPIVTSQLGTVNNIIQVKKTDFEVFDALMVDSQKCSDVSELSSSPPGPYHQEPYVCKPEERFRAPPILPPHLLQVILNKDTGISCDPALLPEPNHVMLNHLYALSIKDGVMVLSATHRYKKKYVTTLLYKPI
Chain of Activated CDC42 kinase 1 (Homo sapiens) (Q07912 whole entry, looked up): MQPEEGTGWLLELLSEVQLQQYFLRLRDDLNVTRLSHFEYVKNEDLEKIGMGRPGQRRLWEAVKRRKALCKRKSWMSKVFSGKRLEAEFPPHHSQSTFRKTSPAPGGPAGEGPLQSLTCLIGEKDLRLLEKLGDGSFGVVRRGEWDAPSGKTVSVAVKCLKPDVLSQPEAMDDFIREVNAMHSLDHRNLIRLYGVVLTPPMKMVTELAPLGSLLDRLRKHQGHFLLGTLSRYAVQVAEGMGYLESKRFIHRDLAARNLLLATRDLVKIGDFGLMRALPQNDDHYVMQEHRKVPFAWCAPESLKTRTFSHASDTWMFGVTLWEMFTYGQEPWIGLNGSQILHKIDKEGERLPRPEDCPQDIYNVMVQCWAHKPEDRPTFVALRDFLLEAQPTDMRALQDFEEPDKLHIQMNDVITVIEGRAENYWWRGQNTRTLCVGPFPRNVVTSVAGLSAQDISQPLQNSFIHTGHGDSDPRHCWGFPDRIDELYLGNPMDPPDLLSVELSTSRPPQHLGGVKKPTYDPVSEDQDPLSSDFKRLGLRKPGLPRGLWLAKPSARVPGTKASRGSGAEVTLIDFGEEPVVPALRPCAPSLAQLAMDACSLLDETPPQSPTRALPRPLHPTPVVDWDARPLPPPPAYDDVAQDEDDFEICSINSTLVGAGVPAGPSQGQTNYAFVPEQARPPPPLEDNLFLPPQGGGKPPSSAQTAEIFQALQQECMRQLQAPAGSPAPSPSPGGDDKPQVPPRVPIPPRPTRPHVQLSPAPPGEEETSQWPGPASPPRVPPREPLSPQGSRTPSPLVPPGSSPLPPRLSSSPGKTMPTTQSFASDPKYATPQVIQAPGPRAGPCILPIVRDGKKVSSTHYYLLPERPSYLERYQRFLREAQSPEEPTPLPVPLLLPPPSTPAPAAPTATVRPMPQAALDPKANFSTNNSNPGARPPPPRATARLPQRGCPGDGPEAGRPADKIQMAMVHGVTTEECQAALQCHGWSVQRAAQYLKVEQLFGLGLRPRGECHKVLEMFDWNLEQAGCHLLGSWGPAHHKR
Chain of Serine/threonine-protein kinase PAK 4 (Homo sapiens) (O96013 whole entry, looked up): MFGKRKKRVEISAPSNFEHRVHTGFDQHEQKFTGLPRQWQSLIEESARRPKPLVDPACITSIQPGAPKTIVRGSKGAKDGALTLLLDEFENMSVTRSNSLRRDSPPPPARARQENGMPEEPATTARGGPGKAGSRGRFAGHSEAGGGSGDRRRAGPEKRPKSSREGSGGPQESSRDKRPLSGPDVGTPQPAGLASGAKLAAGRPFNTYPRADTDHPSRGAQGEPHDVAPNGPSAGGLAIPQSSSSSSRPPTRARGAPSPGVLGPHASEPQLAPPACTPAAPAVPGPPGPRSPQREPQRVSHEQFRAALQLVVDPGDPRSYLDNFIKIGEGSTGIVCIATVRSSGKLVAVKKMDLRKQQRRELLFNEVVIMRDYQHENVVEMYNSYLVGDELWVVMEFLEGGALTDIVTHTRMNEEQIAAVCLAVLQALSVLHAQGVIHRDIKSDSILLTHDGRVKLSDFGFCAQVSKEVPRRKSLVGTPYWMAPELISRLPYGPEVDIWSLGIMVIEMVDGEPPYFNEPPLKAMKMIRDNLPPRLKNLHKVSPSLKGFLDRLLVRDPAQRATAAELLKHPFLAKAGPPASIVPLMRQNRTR
Chain of Serine/threonine-protein kinase PAK 6 (Homo sapiens) (Q9NQU5 whole entry, looked up): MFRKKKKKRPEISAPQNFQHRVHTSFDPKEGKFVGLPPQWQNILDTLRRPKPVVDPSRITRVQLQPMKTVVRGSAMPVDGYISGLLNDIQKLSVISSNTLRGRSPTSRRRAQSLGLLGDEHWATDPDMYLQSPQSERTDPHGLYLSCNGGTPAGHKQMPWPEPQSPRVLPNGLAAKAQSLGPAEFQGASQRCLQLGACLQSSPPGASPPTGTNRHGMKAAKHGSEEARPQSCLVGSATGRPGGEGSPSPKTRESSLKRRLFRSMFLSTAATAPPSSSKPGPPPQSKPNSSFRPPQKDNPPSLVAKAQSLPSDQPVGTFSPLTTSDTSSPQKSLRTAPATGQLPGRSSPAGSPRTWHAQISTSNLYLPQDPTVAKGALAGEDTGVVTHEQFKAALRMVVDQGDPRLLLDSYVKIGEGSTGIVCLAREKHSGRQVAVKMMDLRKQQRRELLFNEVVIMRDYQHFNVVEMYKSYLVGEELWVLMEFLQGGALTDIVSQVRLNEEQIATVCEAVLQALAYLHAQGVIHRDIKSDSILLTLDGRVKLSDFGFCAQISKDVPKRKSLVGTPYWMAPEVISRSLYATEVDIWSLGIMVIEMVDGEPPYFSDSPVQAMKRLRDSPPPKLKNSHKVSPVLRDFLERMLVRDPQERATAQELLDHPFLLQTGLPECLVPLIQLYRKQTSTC
Chain of PAS domain-containing serine/threonine-protein kinase (Homo sapiens) (Q96RG2 whole entry, the tested form may be a part): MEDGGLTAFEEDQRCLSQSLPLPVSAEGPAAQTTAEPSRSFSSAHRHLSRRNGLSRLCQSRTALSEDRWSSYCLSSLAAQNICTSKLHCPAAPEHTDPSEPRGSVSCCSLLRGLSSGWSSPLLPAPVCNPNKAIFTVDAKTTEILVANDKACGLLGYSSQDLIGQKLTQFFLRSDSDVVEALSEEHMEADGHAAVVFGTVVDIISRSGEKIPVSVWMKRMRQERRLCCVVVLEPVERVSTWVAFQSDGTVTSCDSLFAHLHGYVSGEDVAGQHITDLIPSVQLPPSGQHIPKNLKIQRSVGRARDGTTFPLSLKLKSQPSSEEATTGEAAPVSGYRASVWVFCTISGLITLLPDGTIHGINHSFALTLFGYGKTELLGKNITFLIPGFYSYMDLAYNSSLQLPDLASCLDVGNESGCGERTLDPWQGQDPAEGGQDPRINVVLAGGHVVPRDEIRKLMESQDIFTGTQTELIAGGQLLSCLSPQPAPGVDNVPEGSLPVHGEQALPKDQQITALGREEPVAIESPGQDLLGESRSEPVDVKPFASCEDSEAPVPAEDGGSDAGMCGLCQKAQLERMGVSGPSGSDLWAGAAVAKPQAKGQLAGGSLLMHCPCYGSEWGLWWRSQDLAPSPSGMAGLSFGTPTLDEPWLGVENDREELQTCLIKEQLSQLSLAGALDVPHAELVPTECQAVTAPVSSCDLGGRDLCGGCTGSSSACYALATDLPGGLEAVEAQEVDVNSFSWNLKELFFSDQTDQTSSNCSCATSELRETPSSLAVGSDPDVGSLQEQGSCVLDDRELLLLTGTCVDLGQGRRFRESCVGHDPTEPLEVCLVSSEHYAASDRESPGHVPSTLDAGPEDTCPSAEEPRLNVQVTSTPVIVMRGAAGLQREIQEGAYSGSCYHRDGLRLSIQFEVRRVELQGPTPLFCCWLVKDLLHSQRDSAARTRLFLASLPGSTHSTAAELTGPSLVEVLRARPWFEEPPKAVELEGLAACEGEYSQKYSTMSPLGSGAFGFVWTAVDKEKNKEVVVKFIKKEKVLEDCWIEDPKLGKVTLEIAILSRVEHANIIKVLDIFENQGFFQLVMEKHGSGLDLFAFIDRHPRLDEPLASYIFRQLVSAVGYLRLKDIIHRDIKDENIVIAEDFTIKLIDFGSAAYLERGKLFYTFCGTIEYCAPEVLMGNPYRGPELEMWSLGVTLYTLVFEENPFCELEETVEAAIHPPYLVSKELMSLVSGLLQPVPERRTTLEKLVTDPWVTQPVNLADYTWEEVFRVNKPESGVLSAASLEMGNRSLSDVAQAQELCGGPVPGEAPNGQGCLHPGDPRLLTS

`Nc1ccc2ncnc(NCCc3ccc(Oc4ccccc4)cc3)c2c1`: the residual activity in [1] was found to be 107%; in [2] it was 87%; in assay [3] it was 100%; in assay [4], 81%; in assay [5], 95%; in assay [6], 84%. Moreover, the residual activity in [7] amounted to 65%; in assay [8], 81%; in assay [9], 55%; in assay [10], 81%; in [11] it was 67%; in assay [12], 102%. The residual activity came out at 103% in [13]; 51% in assay [14]; 28% in assay [15]; 65% in assay [16]; 42% in assay [17]; 108% in [18]. In addition, the residual activity was determined as 23% in assay [19] and 87% in assay [20].
For `COc1cc2ncnc(Nc3ccc(O)c(Br)c3)c2cc1OC`, the residual activity in assay [1] was found to be 89%; in [2], 77%; in assay [3], 98%; in assay [4], 98%; in assay [5], 123%; in [6], 104%. Moreover, the residual activity in [7] was determined as 8%; in assay [8], 14%; in assay [9] it was 1%; in assay [10], 19%; in assay [11], 3%; in assay [12], 111%. The residual activity in [13] came to 85%; in assay [14] it was 82%; in [15], 37%; in [16] it was 93%; in assay [17] it was 52%; in [18], 78%. The residual activity in assay [19] worked out at 36%; in assay [20] it was 77%.
With `O=C1Nc2cc(Br)ccc2/C1=C1/Nc2ccccc2/C1=N\O`, the residual activity in [1] stood at 30%; in assay [2] it was 25%; in assay [3], 39%; in [4] it was 55%; in assay [5], 51%; in assay [6] it was 21%. Further, the residual activity came to 115% in assay [7]; 14% in [8]; 2% in assay [9]; 35% in assay [10]; 10% in [11]; 109% in assay [12]. Moreover, the residual activity in [13] was determined as 96%; in assay [14], 2%; in assay [15], 10%; in assay [16], 1%; in assay [17], 10%; in assay [18] it was 11%. In addition, the residual activity is 18% in [19] and 91% in [20].
As to `O=Nc1c(-c2c(O)[nH]c3ccccc23)[nH]c2ccccc12`, the residual activity turned out to be 55% in [1]; 14% in assay [2]; 64% in assay [3]; 33% in [4]; 63% in assay [5]; 37% in assay [6]. For the same compound, the residual activity in [7] worked out at 76%; in assay [8], 34%; in [9], 4%; in assay [10], 52%; in [11], 18%; in [12], 104%. Further, the residual activity stood at 72% in [13]; 2% in assay [14]; 0% in assay [15]; 1% in assay [16]; 3% in assay [17]; 4% in assay [18]. The figures for the residual activity in assay [19] and in assay [20] were 7% and 52%, respectively.
As for `CC[n+]1c(/C=C/N(C)c2ccccc2)n(-c2ccccc2)c2ccc(-c3nc4ccccc4s3)cc21`, the residual activity in [1] amounted to 103%; in [2], 100%; in assay [3], 104%; in assay [4], 119%; in assay [5] it was 102%; in [6], 96%. The residual activity in assay [7] stood at 43%; in [8] it was 110%; in assay [9], 77%; in assay [10], 88%; in assay [11], 69%; in assay [12], 122%. Moreover, the residual activity in assay [13] was determined as 87%; in assay [14] it was 97%; in assay [15], 75%; in [16] it was 116%; in [17] it was 91%; in [18] it was 121%. In addition, the residual activity in [19] is 89%; in assay [20], 106%.
On to `CC#CC(=O)Nc1cc2c(Nc3ccc(F)c(Cl)c3)ncnc2cn1`, for which the residual activity amounted to 99% in assay [1]; 91% in assay [2]; 104% in assay [3]; 107% in assay [4]; 102% in assay [5]; 96% in assay [6]. Besides, the residual activity in [7] is 99%; in [8], 86%; in assay [9], 71%; in assay [10], 81%; in assay [11] it was 81%; in assay [12], 137%. Further, the residual activity in [13] was 99%; in assay [14], 99%; in assay [15], 84%; in assay [16] it was 79%; in [17], 74%; in [18] it was 95%. For the same compound, the residual activity in [19] was determined as 86%; in assay [20] it was 104%.
